In assay [1] the test system is Zika virus NS2B-NS3 protease (unlinked complex). The assay can be described thus: Primary screen GU Rhodamine qHTS for Zika virus inhibitors: Unlinked NS2B-NS3 protease assay (AID 1347159). Note: nearly all actives have a fitted effect of over 60% in size. The method, boiled down: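 Buffer 10 mM Tris-HCl pH 8.0, 0.01% Tween 20. Unlinked protease 25 nM; compound preincubation 15 min, RT, protected from light. Substrate Rhod110, 1.5 microM; ~15% conversion in 15 min.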

The test system of assay [2] is Zika virus NS2B-NS3 protease (linked construct). The assay can be described thus: Primary screen NINDS Rhodamine qHTS for Zika virus inhibitors (AID 1347160). Note: nearly all actives have a fitted effect of over 55% in size. The method, boiled down: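 Aprotinin served as in-plate control. Conditions: 25 nM linked NS2B-NS3, pH 8.0 Tris buffer, titrated compounds, 15 min preincubation and 15 min reaction with 1.5 microM Rhod110 substrate at room temperature.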
In general terms: Quantitative high-throughput screening tests each substance at several concentrations.

Records with an inconclusive call do not appear. Where a call stands in place of a potency, no number is given. Active and inactive are the calls of the source. Calls come from the whole dose curve; as a rule, active = well fitted inhibition curve with a large enough effect; inconclusive = small, poorly fitted or top-dose-only effect; inactive = no such curve, though single readings can be large or run the other way.

Consider `CC(C)S(=O)(=O)NC[C@H](C)c1ccc(-c2ccc(CCNS(C)(=O)=O)cc2)cc1`, for which the Potency entry in assay [1] and in assay [2] was “inactive” each time.
With `COCc1c(Cl)ccc2c1CC[C@H]2c1ncc[nH]1`, the Potency result in assay [1] and in assay [2] was “inactive” throughout.
With `Cn1ncc(Cl)c1-c1cc(C(=O)N[C@H](CN)Cc2ccc(F)c(F)c2)sc1Cl`, the Potency entry in assay [1] and in assay [2] was “inactive” each time.

The values are drawn from PubChem BioAssay (NCATS).
